29 compounds from PubChem BioAssay (EPA / NIEHS) can be followed below.

Assay [1] in a line: CCTE_Shafer_MEA_acute_LDH: CCTE's Lactate Dehydrogenase Assay for Cytotoxicity in the Neural Acute Assay, Shafer Lab (AID 2284086; active = hit-call score of the fitted dose curve at least 0.9, where 1 is the maximum;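 note: active means LDH release rises above DMSO vehicle level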). In outline: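 Medium from rat cortical neuron MEA cultures sampled right after the 40 min compound-exposure recording; released LDH measured by absorbance at 490 nm. Analyzed as signal gain relative to DMSO.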
Assay [2] in a line: CCTE_Shafer_MEA_acute_AB: CCTE's Alamar Blue Assay for Cytotoxicity in the Neural Acute Assay, Shafer Lab (AID 2284069; active = hit-call score of the fitted dose curve at least 0.9, where 1 is the maximum;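 note: active compounds lower the viability signal compared with DMSO wells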). A digest of the protocol: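 Cytotoxicity endpoint for acute MEA exposures of primary rat cortical neurons on day 13 or 15. Resazurin reduction is read fluorescently at 544/590 nm, with DMSO as the negative-control baseline.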
(In general: The colour change of resazurin is a common sign of viable cells or microbes.)

Assay [3] is described as follows: CCTE_Shafer_MEA_dev_network_spike_duration_std: CCTE's Neural Network Formation Assay for Standard Deviation of Network Spike Duration, Shafer Lab (AID 2284052).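 Note: area under curve of spike duration SD across recording days 5 to 12; hits are decreases in network spike duration SD versus DMSO vehicle.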 In outline: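 Developing networks of rat cortical neurons were exposed over twelve days in vitro on 48-well MEA plates. Trapezoidal AUC of recordings (DIV 5–12) was analysed for signal loss relative to DMSO vehicle.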

Assay [4] can be described thus: CCTE_Shafer_MEA_dev_per_network_spike_spike_number_mean: CCTE's Neural Network Formation Assay for Mean Number of Spikes in a Network Spike, Shafer Lab (AID 2284053).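 For AC50: fitted as decrease in spikes per network spike relative to DMSO.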 A digest of the protocol:
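First, rat cortical cells (1.5 x 10^5/well) were seeded onto MEA wells; second, dosing began at plating and was refreshed on DIV 5 and 9; finally, network-spike spike counts across DIV 5–12 were summarized as AUC.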

Assay [5] is described as follows: CCTE_Shafer_MEA_dev_per_network_spike_spike_percent: CCTE's Neural Network Formation Assay for Percent of Spikes in a Network Spike, Shafer Lab (AID 2284054). In outline: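 Rat primary cortical cultures, 1.5 x 10^5 cells/well on MEA. Continuous compound exposure d0–12, medium/compound renewed DIV 5, 9. Network-spike spike % (0.05 s peak window), AUC over 4 recordings, DMSO baseline.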

Assay [6] can be described thus: CCTE_Shafer_MEA_dev_LDH: CCTE's Lactate Dehydrogenase Assay for Cytotoxicity in the Neural Network Formation Assay, Shafer Lab (AID 2284068; active = hit-call score of the fitted dose curve at least 0.9, where 1 is the maximum;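 note: exposure for twelve days from plating with re-dosing on DIV 5 and 9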). In outline:
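Developing rat cortical networks on MEA plates are exposed to compound for 12 days from plating. LDH activity is measured spectrophotometrically, with DMSO as baseline.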

Assay [7] in a line: CCTE_Shafer_MEA_dev_AB: CCTE's Alamar Blue Assay for Cytotoxicity in the Neural Network Formation Assay, Shafer Lab (AID 2284083; active = hit-call score of the fitted dose curve at least 0.9, where 1 is the maximum;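 note: resazurin reduction fluorescence as viability of cultured neurons; twelve days of exposure from plating with re-dosing on DIV 5 and 9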). A digest of the protocol:
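Cytotoxicity companion to the developmental MEA: primary rat cortical neurons, 12-day exposure starting day 0, compound refreshed DIV 5 and 9; resazurin fluorescence, fitted against DMSO vehicle.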

A short description of assay [8]: UKN5_HCS_SBAD2_cell_viability: Viability Assessment in the University of Konstanz (UKN) Leist Lab Neurite Outgrowth Assay in human iPSC-derived immature Dorsal Root Ganglia Neurons (UKN5) (AID 2284056). In outline:
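iPSC-derived immature peripheral neurons (SBAD2) seeded on Matrigel with CHIR99021, SU5402 and DAPT, dosed 1 h later for 24 h. Viability from Hoechst H-33342 and calcein-AM live staining, high-content imaging; bidirectional fit versus DMSO.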

The nature of assay [9]: UKN5_HCS_SBAD2_neurite_outgrowth: University of Konstanz (UKN) Leist Lab Neurite Outgrowth Assay in human iPSC-derived immature Dorsal Root Ganglia Neurons (UKN5) (AID 2284070). To be noted: actives raise or lower the signal. In outline:
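SBAD2 iPSC-derived immature peripheral neurons on Matrigel, 100.000 cells/cm2, medium with CHIR99021 (1.5 uM), SU5402 (5 uM), DAPT (5 uM); compound added 1 h post-seeding for 24 h. Calcein-AM neurite area by high-content imaging; Hoechst H-33342 viability; bidirectional fit vs DMSO.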

Assay [10] has as its system DIO3 (gene 1735). In words: CCTE_GLTED_hDIO3: CCTE's human Deiodinase 3 (DIO3) Inhibition Assay, Great Lakes Toxicology and Ecology Division (GLTED) Lab (AID 2284055; active = hit-call score of the fitted dose curve at least 0.9, where 1 is the maximum;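 for AC50: potency is for inhibition seen as loss of released iodide signal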). In outline: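 Human DIO3 from an adenovirus expression system is incubated 3 h with test chemical. Released iodide is quantified by Sandell-Kolthoff absorbance, in triplicate plates. Loss of signal is fitted relative to DMSO.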

Each structure is given as a SMILES string. “And” between values parts separate entries of the source, which are not always exact repeats. Identical values can stand only once. Records with an inconclusive call do not appear. Some structures have more than one record in an assay (separate samples or runs), and their calls can disagree. The source made the active and inactive calls. Rule for the calls, unless noted: active = hit-call score of the fitted dose curve at least 0.9, where 1 is the maximum; inactive = score below 0.9.

For the compound `C[C@H]1[C@H](c2ccc(Cl)cc2)SC(=O)N1C(=O)NC1CCCCC1`, the result in [1] was inactive.
For `CCCN(CCOc1c(Cl)cc(Cl)cc1Cl)C(=O)n1ccnc1`, the compound was called inactive in assay [2] and in [1].
On to `O=S1OCC2C(CO1)C1(Cl)C(Cl)=C(Cl)C2(Cl)C1(Cl)Cl` (stereo not given), for which the compound was called inactive in assay [3], in assay [2] and in assay [1]. Further, the concentration at half-maximal activity (AC50) in assay [4] was 8.24 µM (active); in assay [5] it was 4.76 µM (active); in [6] it was 8.55 µM (active); in [7], 9.32 µM (active).
Consider `CC(C)N(C(=O)COc1nnc(C(F)(F)F)s1)c1ccc(F)cc1`, for which the call in assay [3], in assay [4], in [5], in assay [8], in [6] and in assay [9] was inactive. Besides, the compound was classed as inactive in assay [7] and in assay [1]. Also, the AC50 was 15 µM (active) in [4], 15 µM (active) in assay [5], 15 µM (active) in [6] and 7.79 µM (active) in assay [7].
With `O=[N+]([O-])/N=C1\NCCN1Cc1ccc(Cl)nc1`, the compound was classed as inactive in assay [3], in [5], in [8], in [6] and in assay [9]. In [4], the AC50 is 15 µM (active).
As to `COP(=S)(OC)Oc1ccc(SC)c(C)c1`, the compound was classed as inactive in assay [2].
Consider `O=C(O)COc1ccc(Cl)cc1Cl`, for which the compound was called inactive in assay [3], in assay [4], in [5] and in assay [7]. Besides, the AC50 in assay [6] is 15 µM (active).
Consider `O=C(O)C(F)(F)C(F)(F)C(F)(F)C(F)(F)C(F)(F)C(F)(F)C(F)(F)F`, for which the compound was classed as inactive in assay [3], in assay [4], in assay [5] and in assay [6]. The AC50 in assay [8] was 768 µM (active); in [9], 899 µM (active).
`COP(=S)(OC)Oc1ccc([N+](=O)[O-])cc1`: the call in [3] and in assay [5] was inactive. Moreover, the figures for the AC50 in assay [4] and in assay [7] were 24.6 µM (active) and 24.3 µM (active), respectively.
Regarding `CC1(c2ccc(Oc3ccccc3)cc2)OC(=O)N(Nc2ccccc2)C1=O` (stereo not given), the AC50 in assay [3] is 3.66 µM (active); in assay [4], 4.26 µM (active); in [5], 2.47 µM (active); in assay [6], 3.28 µM (active); in assay [7], 4.56 µM (active).
Regarding `CC[C@H](C)[C@H]1O[C@]2(C=C[C@@H]1C)C[C@@H]1C[C@@H](C/C=C(\C)[C@@H](O[C@H]3C[C@H](OC)[C@@H](O[C@H]4C[C@H](OC)[C@@H](O)[C@H](C)O4)[C@H](C)O3)[C@@H](C)/C=C/C=C3\CO[C@@H]4[C@H](O)C(C)=C[C@@H](C(=O)O1)[C@]34O)O2` (tested in a mixture with another compound), the AC50 in assay [3] was 2.28 nM (active) and 0.912 nM (active); in assay [4] it was 6.69 nM (active) and 2.06 nM (active); in assay [5], 0.259 µM (active); in assay [6], 522 nM (active) and 0.537 nM (active); in [7] it was 7.85 µM (active). Moreover, the compound was classed as inactive in assay [5], in [7] and in assay [1].
For the compound `N#CN`, the call in assay [2] and in [1] was inactive.
Consider `CC1(C)C(C=C(Cl)Cl)C1C(=O)OC(C#N)c1ccc(F)c(Oc2ccccc2)c1` (stereo not given), for which the AC50 in assay [3] is 3.51 µM (active) and 3.76 µM (active); in assay [4], 3.15 µM (active) and 12.1 µM (active) and 11.9 µM (active); in assay [5] it was 1.72 µM (active) and 13.6 µM (active) and 4.24 µM (active); in [6] it was 42.3 µM (active); in assay [7], 64.4 µM (active). Further, the result in assay [3], in assay [6], in assay [2], in [7] and in [1] was inactive.
For `COP(=O)(OC)OC=C(Cl)Cl`, the AC50 in [3] was 0.852 µM (active); in [4] it was 1.94 µM (active); in [5], 1.99 µM (active); in assay [6], 3.8 µM (active); in assay [7], 30.4 µM (active). In addition, the compound was classed as inactive in [3], in assay [4] and in assay [6].
For `CNC(=O)/C=C(\C)OP(=O)(OC)OC`, the outcome in assay [2] and in assay [1] was inactive.
Take `ClC1C(Cl)C(Cl)C(Cl)C(Cl)C1Cl` (stereo not given): the result in [3], in assay [4], in assay [5], in [8], in assay [6] and in assay [9] was inactive. Further, the result in assay [7] and in assay [1] was inactive.
As to `CCC(C)(C)C(=O)OC1=C(c2ccc(Cl)cc2Cl)C(=O)OC12CCCCC2`, the outcome in [3], in assay [4], in assay [5], in assay [6], in [2] and in [7] was inactive. For the same compound, the outcome in assay [1] was inactive.
For `O=S(=O)(O)C(F)(F)C(F)(F)C(F)(F)C(F)(F)C(F)(F)C(F)(F)C(F)(F)C(F)(F)F`, the outcome in assay [3], in [4], in [5], in assay [10], in assay [6] and in assay [2] was inactive. Also, the AC50 was 50 µM (active) in assay [4]; 770 µM (active) in [8]; 16.4 µM (active) in assay [6]; 752 µM (active) in assay [9]; 50 µM (active) in assay [7].
In the case of `Clc1ccccc1-c1nnc(-c2ccccc2Cl)nn1`, the result in assay [2] and in [1] was inactive.
Consider `CCCN(CCC)c1c([N+](=O)[O-])cc(C(F)(F)F)cc1[N+](=O)[O-]`, for which the compound was called inactive in assay [2] and in [1].
`N#Cc1c(Cl)c(Cl)c(Cl)c(C#N)c1Cl`: the AC50 in assay [10] is 0.404 µM (active). Moreover, the outcome in assay [2] was inactive.
With `O=C(O)CCCOc1ccc(Cl)cc1Cl`, the compound was classed as inactive in assay [2] and in [1].
`CCC(C)Nc1c([N+](=O)[O-])cc(C(C)(C)C)cc1[N+](=O)[O-]` (stereo not given): the outcome in assay [2] was inactive.
Consider `Oc1cc(Cl)ccc1Oc1ccc(Cl)cc1Cl`, for which the AC50 in [3] was 7.04 µM (active); in [4], 9.32 µM (active); in [5] it was 9.46 µM (active); in [10], 85.5 µM (active); in assay [6], 6.58 µM (active); in assay [7], 14.2 µM (active). The outcome in [2] and in assay [1] was inactive.
With `Oc1ccc(Cl)cc1Cc1ccccc1`, in [10], the AC50 is 158 µM (active). The result in [2] and in [1] was inactive.
As for `O=C1c2ccccc2C(=O)N1SC(Cl)(Cl)Cl`, the AC50 in assay [2] is 20 µM (active). Besides, the call in assay [1] was inactive.
On to `CCOCN(C(=O)CCl)c1c(C)cccc1CC`, for which the AC50 in assay [10] was 58.1 µM (active).
As for `CCC(C)(NC(=O)c1cc(Cl)c(C)c(Cl)c1)C(=O)CCl` (stereo not given), the AC50 in assay [10] was 41.2 µM (active).
With `CNC(=O)CSP(=S)(OC)OC`, the outcome in assay [3] and in assay [4] was inactive. Further, the concentration at half-maximal activity (AC50) in assay [4] was 50 µM (active); in assay [5], 50 µM (active) and 15 µM (active); in assay [6], 66.6 µM (active) and 24.2 µM (active); in assay [7], 50 µM (active) and 26.8 µM (active).

As usually defined, the AC50 is the concentration giving half of the maximal activity seen.
